# Test results reported in PubChem BioAssay AID1626 (SRMLSC, 2009).
# “And” between values parts separate entries of the source, which are not always exact repeats. Equal values may be shown once. About 2,000 (0.91%) of roughly 220,000 compounds were called active. Another 2% or so got no clear call; they are omitted. No stated cut-off is given here; in the data, inconclusive means inhibition above about 80% without an active follow-up result; inactive means below that; test concentration not stated here. A selection follows. Results with a measured potency or affinity are listed apart.
# Experiment: M. tuberculosis H37Rv growth inhibitors, H37Rv strain (AID 1626);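 further: bacteria incubated seven days before Alamar blue readout; 0% = bacteria only wells and 100% = bacteria with antibiotic wells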
# Conditions: active compounds read high, concentration not given here
row,SMILES,inhibition
1,CCc1ccc(C(C(=O)NC(C)(C)CC)N(Cc2ccco2)C(=O)Cn2nnc3ccccc32)cc1 (centres undefined),2.42% (inactive)
2,COc1ccc(NS(=O)(=O)c2ccc(Cl)c(NC(=O)c3cccnc3Cl)c2)cc1,9.9% (inactive)
3,O=[N+]([O-])c1cccc2c(Cl)ccnc12,-5.33% (inactive)
4,Cc1ccc(C(=O)CC(=O)c2ccc(C(C)(C)C)cc2)cc1,3.46% (inactive)
5,Cc1ccc(C(=O)CNc2cccc(Cl)c2)cc1,-5.8% (inactive)
6,CC(C)(C)c1ccc(C(=O)NNC(=O)c2ccc(Cl)cc2)cc1,1.17% (inactive)
7,Cc1ccc(C(=O)CNc2ccc(Cl)cc2)cc1,-1.34% (inactive)
8,Cc1ccc(O)c(C(=O)CC(=O)c2cccc(F)c2)c1,62.1% (inactive)
9,Cc1ccc(NCCC(=O)c2ccc(Cl)cc2)cc1,51.3% (inactive)
10,CCOC(=O)c1c(CS(=O)(=O)c2ccccc2)n(C)c2cc(Br)c(O)c(CN(C)C)c12,-0.08% (inactive)
11,COc1cccc(N=Nc2c(N)[nH]n3c(=O)cc(-c4ccccc4)nc23)c1,70.2% (inactive)
12,CCC(Oc1ccccc1)C(=O)N1CCN(c2ccccn2)CC1 (centres undefined),0.51% (inactive)
13,O=C(Nc1ccc(-c2nnn(CC(=O)N3CCN(C(=O)c4ccco4)CC3)n2)cc1)c1ccccc1F,-1.57% (inactive)
14,O=C(O)/C=C/C(=O)NC1CC1,-1.35% (inactive)
15,Cc1ccc(N/C=C(\C2OC(=O)c3ccccc32)[N+](=O)[O-])c(C)c1 (centres undefined),0.81% (inactive)
16,O=C1OC(/C(=C\Nc2ccc(F)cc2F)[N+](=O)[O-])c2ccccc21 (centres undefined),6.38% (inactive)
17,O=C(c1ccc([N+](=O)[O-])s1)N1CCN(c2ccccc2)CC1,2.71% (inactive)
18,O=C(c1cccc([N+](=O)[O-])c1)N1CCN(c2cccc(Cl)c2)CC1,2.48% (inactive)
19,COc1ccc(C2Nc3ccccc3C(=O)N2c2ccccc2)cc1COc1ccccn1 (centres undefined),6.87% (inactive)
20,CCN(CC)CCNS(=O)(=O)c1ccc(C(=O)NN)cc1,2.36% (inactive)
21,Cc1cccc(C)c1OCc1nnc2c3cnn(C)c3ncn12,-9.69% (inactive)
22,COC(=O)c1c(C)oc(C)c1S(=O)(=O)N(C)C1CCCCC1,-4.71% (inactive)

row,SMILES,inhibition
1,O=[N+]([O-])c1ccc(N=Cc2ccc(Br)c([N+](=O)[O-])c2)cc1,8.65% (inactive)
2,C(=Nc1ccc(Nc2ccccc2)cc1)c1ccc2ccccc2c1,51.2% (inactive)
3,COc1ccc(C(=O)CN2C3=NCCCN3c3ccccc32)cc1OC,-2.22% (inactive)
4,CCc1c(C(=O)N/N=C/c2ccsc2)csc1C,-6.79% (inactive)
5,CCc1ccc(C(=O)NC(C(=O)O)C(C)C)cc1 (centres undefined),-19.3% (inactive)
6,COc1ccc(NC(=O)CCSc2ccc3ccccc3n2)cc1,70.9% (inactive)
7,COc1cccc(NC(=O)CCSc2ccc3ccccc3n2)c1,28.7% (inactive)
8,Cc1cc(C)n2nc(N)c(N=Nc3cccc(Cl)c3)c2n1,79.8% (inactive)
9,CC(=O)c1ccc(-c2ccc(/C=C(/Sc3n[nH]c(C)n3)C(=O)O)o2)cc1,6.55% (inactive)
10,Cc1nc(S/C(=C/c2ccc(-c3ccc(C(=O)O)cc3)o2)C(=O)O)n[nH]1,-17.2% (inactive)
11,O=c1oc2ccccc2c(N2CCCCC2)c1CN1CCCCC1,1.71% (inactive)
12,COc1ccc(OC)c(NC(=O)c2cc3ccccc3o2)c1,7.13% (inactive)
13,COc1ccc(OC(=O)c2cc3ccccc3o2)cc1,0.38% (inactive)
14,O=C1CCCC2=C1C(c1ccncc1)c1c(nc(SCc3ccccc3Cl)[nH]c1=O)N2 (centres undefined),11.3% (inactive)
15,CC[C@@H](C)C(NC(=O)OC(C)(C)C)c1cn([C@@H](CCC(=O)OC(C)(C)C)C(=O)N2CCN(C(=O)OC(C)(C)C)CC2)nn1 (some centres undefined),-1.45% (inactive)
16,O=C(c1ccc(COc2c(F)c(F)c(F)c(F)c2F)o1)N1CCN(Cc2ccc3c(c2)OCO3)CC1,-9.41% (inactive)
17,O=C(c1ccc(COc2ccccc2Cl)o1)N1CCN(Cc2ccc3c(c2)OCO3)CC1,-0.88% (inactive) and 13.3% (inactive)
18,OCCC1CN(Cc2cccc(-n3cccn3)c2)CCN1Cc1ccccc1 (centres undefined),-1.74% (inactive)
19,CC(CCc1ccccc1)NC(=O)CSc1nc(N)cc(N)n1 (centres undefined),-5.33% (inactive)
20,COc1cccc(C2(O)CCN(Cc3ccncc3)CC2)c1,-10.2% (inactive)
21,COc1cc2c(C(=O)O)c(C)n(C)c2cc1Br,-0.16% (inactive)
22,Cc1cnc(C(=O)NCc2ccc(Cl)cc2Cl)cn1,-2.88% (inactive)

row,SMILES,inhibition
1,CCOC(=O)c1cc(C)nc(SC)c1C#N,2.58% (inactive)
2,C#CCSc1nc(C)cc(C(=O)OCC)c1C#N,-3.19% (inactive)
3,NC1=NC(c2ccccc2)=NC1(NC(=O)c1ccccc1)C(Cl)Cl (centres undefined),-0.7% (inactive)
4,COc1ccc(OCC(O)CN(CCO)CC(O)Cn2ccc3ccccc32)cc1 (centres undefined),3.01% (inactive)
5,COC(=O)c1ccc(OCC(O)CN(CCO)CC(O)Cn2ccc3ccccc32)cc1 (centres undefined),4.35% (inactive)
6,Cc1ccsc1C(=O)C1CCCN(Cc2cc(F)ccc2-n2cccn2)C1 (centres undefined),10.8% (inactive)
7,CCN1CCN(C(=O)c2ccc(-c3nc4ccccc4s3)s2)CC1,0.41% (inactive)
8,Cc1noc(C)c1COC(=O)c1ccc(-c2nc3ccccc3s2)s1,-10.8% (inactive)
9,COCCNC(=O)COC(=O)CSCc1nc2ccccc2s1,-1.53% (inactive)
10,O=C(NC1CC1)c1ccc(-c2nc3ccccc3s2)s1,46.3% (inactive)
11,O=S(=O)(NC1CCCCC1)c1ccc(Br)cc1,3.07% (inactive)
12,Cc1occc(=O)c1OCc1c(F)cccc1Cl,1.78% (inactive)
13,CC(C)CNC(=O)COc1ccc(Sc2ccc(OCC(=O)NCC(C)C)cc2)cc1,4.46% (inactive)
14,CCc1nnc(NC(=O)CCC(=O)NCc2ccc(OC)cc2)s1,-3.41% (inactive)
15,O=C(O)c1cccc(Cn2c(Cl)c(/C=N/NC(=O)c3cccc(O)c3)sc2=O)c1,-13.5% (inactive)
16,Cc1ccc(NC(=O)CCC(=O)c2cccs2)c(O)c1,-1.47% (inactive)
17,Cc1ccc2nc(-c3ccncc3)cc(-c3ccccc3)c2c1,9.15% (inactive)
18,CCS(=O)(=O)Nc1cccc(-c2ccc3nnc(C)n3n2)c1,-7.2% (inactive)
19,Cc1ccc2nc(-c3ccc(NS(C)(=O)=O)cc3)cc(-c3ccccc3)c2c1,64.5% (inactive)
20,CCOC(=O)c1cc(-c2ccccc2)nc2ccc(C)cc12,29.4% (inactive)
